Data reported in PubChem BioAssay AID1159580 (chemical genetic matrix, 2015).
Hit rate of the full screen: of about 5,500 compounds, about 2,000 (36%) were called active. Another 18% or so got no clear call; they are omitted. Cut-off read from the data, not from the text of the source: active = normalized growth mostly below about 0.91 (no sharp cut-off); inconclusive = no clear call, values can overlap the other calls; inactive = mostly above about 0.92. The list shows a part of the results.

Assay: chemical genetic growth profiling, strain panel (AID 1159580);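 note: tested at 20 µM; growth read once vehicle control cultures reached saturation at 30 °C; 1 = growth at the plate median or of vehicle wells; lower values mean less growth of the strain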
Conditions: growth OD

Measured: normalized growth

COc1c2ccoc2cc2oc(C)cc(=O)c12
active: S. cerevisiae deletion strains, locus YLR418C, strain cdc73, hits give low values 0.835
inactive: S. cerevisiae deletion strains, locus YKL009W, strain mrt4, hits give low values 0.965 | S. cerevisiae deletion strains, locus YKL068W, hits give low values 0.982 | S. cerevisiae deletion strains, locus YKL085W, strain MDH1 (second series), hits give low values 0.974 | S. cerevisiae deletion strains, locus YKL085W, strain MDH1, hits give low values 0.974 | S. cerevisiae deletion strains, locus YKL160W, strain elf1, hits give low values 0.993 | S. cerevisiae deletion strains, locus YKL190W, strain CNB1, hits give low values 0.978 | S. cerevisiae deletion strains, locus YKR001C, strain vps1, hits give low values 0.961 | S. cerevisiae deletion strains, locus YKR026C, strain gcn3, hits give low values 0.982 | S. cerevisiae deletion strains, locus YKR091W, strain srl3, hits give low values 0.998 | S. cerevisiae deletion strains, locus YLL001W, strain dnm1, hits give low values 0.998 | S. cerevisiae deletion strains, locus YLL026W, hits give low values 0.992 | S. cerevisiae deletion strains, locus YLL041C, strain sdh2, hits give low values 1.01 | S. cerevisiae deletion strains, locus YLR027C, strain aat2, hits give low values 0.997 | S. cerevisiae deletion strains, locus YLR039C, strain RIC1, hits give low values 0.968 | S. cerevisiae deletion strains, locus YLR058C, strain SHM2, hits give low values 0.936 | S. cerevisiae deletion strains, locus YLR102C, strain apc9, hits give low values 0.992 | S. cerevisiae deletion strains, locus YLR113W, strain HOG1, hits give low values 1.1 | S. cerevisiae deletion strains, locus YLR221C, strain rsa3, hits give low values 0.987 | S. cerevisiae deletion strains, locus YLR258W, strain gsy2, hits give low values 0.987 | S. cerevisiae deletion strains, locus YLR262C, strain YPT6 (second series), hits give low values 1.03 | S. cerevisiae deletion strains, locus YLR262C, strain YPT6, hits give low values 0.92 | S. cerevisiae deletion strains, locus YLR268W, strain sec22, hits give low values 1.02 | S. cerevisiae deletion strains, locus YLR320W, strain mms22, hits give low values 0.993 | S. cerevisiae deletion strains, locus YLR330W, strain CHS5, hits give low values 0.986 | S. cerevisiae deletion strains, locus YLR342W, strain FKS1 (second series), hits give low values 1.01 | S. cerevisiae deletion strains, locus YLR342W, strain FKS1, hits give low values 0.984 | S. cerevisiae deletion strains, locus YLR357W, strain rsc2, hits give low values 0.98 | S. cerevisiae deletion strains, locus YLR370C, strain arc18, hits give low values 0.992 | S. cerevisiae deletion strains, locus YLR371W, strain rom2, hits give low values 0.986 | S. cerevisiae deletion strains, locus YLR384C, strain iki3, hits give low values 1 | S. cerevisiae deletion strains, locus YML016C, strain PPZ1, hits give low values 0.977 | S. cerevisiae deletion strains, locus YML032C, strain rad52, hits give low values 0.912 | S. cerevisiae deletion strains, locus YML120C, strain ndi1, hits give low values 1.02 | S. cerevisiae deletion strains, locus YML124C, strain tub3, hits give low values 0.99 | S. cerevisiae deletion strains, locus YMR058W, strain fet3, hits give low values 1 | S. cerevisiae deletion strains, locus YMR078C, strain ctf18, hits give low values 0.977 | S. cerevisiae deletion strains, locus YMR125W, strain sto1, hits give low values 0.997 | S. cerevisiae deletion strains, locus YMR129W, hits give low values 0.999 | S. cerevisiae deletion strains, locus YMR205C, strain PFK2, hits give low values 1.01 | S. cerevisiae deletion strains, locus YMR223W, strain ubp8, hits give low values 0.956 | S. cerevisiae deletion strains, locus YMR231W, strain pep5, hits give low values 1.01 | S. cerevisiae deletion strains, locus YMR307W, strain GAS1, hits give low values 0.961 | S. cerevisiae deletion strains, locus YNL067W, strain RPL9B, hits give low values 0.96 | S. cerevisiae deletion strains, locus YNL071W, strain lat1, hits give low values 0.993 | S. cerevisiae deletion strains, locus YNL128W, strain TEP1, hits give low values 0.943 | S. cerevisiae deletion strains, locus YNL153C, strain GIM3, hits give low values 0.93 | S. cerevisiae deletion strains, locus YNL183C, strain NPR1, hits give low values 0.983 | S. cerevisiae deletion strains, locus YNL209W, strain ssb2, hits give low values 0.983 | S. cerevisiae deletion strains, locus YNL233W, strain BNI4, hits give low values 0.924 | S. cerevisiae deletion strains, locus YNL248C, strain rpa49, hits give low values 1 | S. cerevisiae deletion strains, locus YNL250W, strain rad50, hits give low values 0.987 | S. cerevisiae deletion strains, locus YNL271C, strain bni1, hits give low values 0.986 | S. cerevisiae deletion strains, locus YNL298W, strain CLA4, hits give low values 0.975 | S. cerevisiae deletion strains, locus YNL307C, strain MCK1, hits give low values 0.991 | S. cerevisiae deletion strains, locus YNL322C, strain KRE1 (second series), hits give low values 0.984 | S. cerevisiae deletion strains, locus YNL322C, strain KRE1, hits give low values 0.976 | S. cerevisiae deletion strains, locus YNR049C, strain mso1, hits give low values 0.993 | S. cerevisiae deletion strains, locus YNR052C, strain pop2, hits give low values 0.977 | S. cerevisiae deletion strains, locus YOL006C, strain TOP1, hits give low values 0.946 | S. cerevisiae deletion strains, locus YOL012C, strain htz1 1.83 | S. cerevisiae deletion strains, locus YOL147C, strain pex11, hits give low values 0.984 | S. cerevisiae deletion strains, locus YOR001W, strain rrp6, hits give low values 0.982 | S. cerevisiae deletion strains, locus YOR061W, strain CKA2, hits give low values 0.959 | S. cerevisiae deletion strains, locus YOR069W, strain VPS5, hits give low values 0.993 | S. cerevisiae deletion strains, locus YOR070C, strain gyp1, hits give low values 0.984 | S. cerevisiae deletion strains, locus YOR080W, strain dia2, hits give low values 1.02 | S. cerevisiae deletion strains, locus YOR083W, strain WHI5, hits give low values 0.994 | S. cerevisiae deletion strains, locus YOR106W, strain vam3, hits give low values 0.994 | S. cerevisiae deletion strains, locus YOR136W, strain idh2, hits give low values 0.996 | S. cerevisiae deletion strains, locus YOR144C, strain elg1, hits give low values 0.989 | S. cerevisiae deletion strains, locus YOR184W, strain ser1, hits give low values 0.967 | S. cerevisiae deletion strains, locus YOR231W, strain MKK1, hits give low values 1.07 | S. cerevisiae deletion strains, locus YOR265W, strain rbl2, hits give low values 1 | S. cerevisiae deletion strains, locus YOR270C, strain vph1, hits give low values 0.997 | S. cerevisiae deletion strains, locus YOR290C, strain snf2, hits give low values 0.974 | S. cerevisiae deletion strains, locus YOR316C, strain cot1, hits give low values 0.995 | S. cerevisiae deletion strains, locus YPL051W, strain arl3, hits give low values 0.979 | S. cerevisiae deletion strains, locus YPL078C, strain atp4, hits give low values 0.992 | S. cerevisiae deletion strains, locus YPL106C, strain sse1, hits give low values 0.95 | S. cerevisiae deletion strains, locus YPL240C, strain hsp82, hits give low values 0.99 | S. cerevisiae deletion strains, locus YPL241C, strain CIN2, hits give low values 0.976 | S. cerevisiae deletion strains, locus YPL256C, strain CLN2, hits give low values 1.05 | S. cerevisiae deletion strains, locus YPR119W, strain clb2, hits give low values 0.986 | S. cerevisiae deletion strains, locus YPR141C, strain kar3, hits give low values 0.984 | S. cerevisiae deletion strains, locus YPR163C, strain tif3, hits give low values 0.978 | S. cerevisiae deletion strains, locus YPR167C, strain met16, hits give low values 0.991 | S. cerevisiae deletion strains, strain wtn01, hits give low values 1.03 | S. cerevisiae strains, strain wild type, hits give low values 0.965
